# Several values for one entry are separate records, joined by “and”; a condition that tells them apart may be missing. Identical values can stand only once. A number with no mark means an inactive call. Inconclusive results are not listed. A call without a number means that no potency is given here. Activity calls are given as the source filed them. Unless noted, calls follow the shape of the dose curve; as a rule, active = well fitted curve in the direction sought with a large enough effect in the repeat runs; inconclusive = weak or mixed curves; inactive = flat fitted curve, though single readings scatter.
# How the values were obtained:
# [1] = qHTS assay to test for compound auto fluorescence at 535 nm (green) in HEK293 cells (AID 720680)
# [2] = qHTS assay to test for compound auto fluorescence at 460 nm (blue) in HEK293 cell free culture (AID 720681)
# In short: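 Test compounds were pinned into cell-free culture medium (DMEM with 10% FBS) and fluorescence was read directly at Ex/Em 405/460 nm. Signals were expressed as fluorescence equivalents of triamterene, with DMSO vehicle as control.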
# [3] = qHTS assay to test for compound auto fluorescence at 535 nm (green) in HEK293 cell free culture (AID 720682)
# In short: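 Read-out: 485/535 nm fluorescence intensity, calibrated against fluorescein. Medium only (DMEM + 10% FBS, no cells); test compound or DMSO vehicle added by pintool before plate reading.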
# [4] = qHTS assay to test for compound auto fluorescence at 590 nm (red) in HEK293 cell free culture (AID 720683)
# In short: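 Tox21 10K library compounds were pinned into cell-free DMEM with 10% FBS and fluorescence was read at excitation 540 nm. Activity is expressed as Rose Bengal sodium equivalency.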
# [5] = qHTS assay to test for compound auto fluorescence at 460 nm (blue) in HepG2 cell free culture (AID 720685); also: potency is read from the fitted curve at half-maximal effect
# In short: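 Compound (23 nL) or DMSO pinned into cell-free MEM with 10% FBS; blue fluorescence read at 405/460 nm excitation/emission, expressed as auto-fluorescence equivalency to triamterene.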
# [6] = qHTS assay to test for compound auto fluorescence at 460 nm (blue) in HepG2 cells (AID 720687)
# In short: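 Cells (2,000/well in MEM with 10% FBS) attached overnight at 37 C, then were exposed to compound or DMSO for 1 hr at 37 C, 5% CO2. Fluorescence read at Ex/Em 405/460 nm, expressed as triamterene-equivalent signal.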
# [7] = biological target: Glucocorticoid receptor (Homo sapiens) (UniProt P04150); assay: qHTS assay to identify small molecule antagonists of the glucocorticoid receptor (GR) signaling pathway (AID 720692; active = well fitted inhibition curve with a large enough effect in the signal ratio in the repeat runs, not every such curve was filed as active; the % refers to the signal ratio; also: potency is read from the fitted curve at half-maximal effect)
# In short: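 Inhibition of glucocorticoid signalling is measured in HeLa cells with a GRE-controlled beta-lactamase reporter; cells are co-treated with compound and 5 nM dexamethasone (final) for 18 h before FRET substrate readout.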
# [8] = qHTS assay to test for compound auto fluorescence at 535 nm (green) in HepG2 cell free culture (AID 720686)
# [9] = biological target: Glucocorticoid receptor (Homo sapiens) (UniProt P04150); assay: qHTS assay to identify small molecule agonists of the glucocorticoid receptor (GR) signaling pathway (AID 720691; active = well fitted activation curve with a large enough effect in the signal ratio in the repeat runs, not every such curve was filed as active; the % refers to the signal ratio)
# In short: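 qHTS in GR-bla HeLa cells: 4 h settling at 37 C/5% CO2, 18 h compound incubation at 37 C, 2 h LiveBLAzer B/G FRET substrate at room temperature, fluorescence intensity measured.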
# Tags tell the direction and shape of the fitted curve or compound fluorescence and quenching.
# Glucocorticoid receptor (Homo sapiens), sequence (P04150 whole entry, looked up): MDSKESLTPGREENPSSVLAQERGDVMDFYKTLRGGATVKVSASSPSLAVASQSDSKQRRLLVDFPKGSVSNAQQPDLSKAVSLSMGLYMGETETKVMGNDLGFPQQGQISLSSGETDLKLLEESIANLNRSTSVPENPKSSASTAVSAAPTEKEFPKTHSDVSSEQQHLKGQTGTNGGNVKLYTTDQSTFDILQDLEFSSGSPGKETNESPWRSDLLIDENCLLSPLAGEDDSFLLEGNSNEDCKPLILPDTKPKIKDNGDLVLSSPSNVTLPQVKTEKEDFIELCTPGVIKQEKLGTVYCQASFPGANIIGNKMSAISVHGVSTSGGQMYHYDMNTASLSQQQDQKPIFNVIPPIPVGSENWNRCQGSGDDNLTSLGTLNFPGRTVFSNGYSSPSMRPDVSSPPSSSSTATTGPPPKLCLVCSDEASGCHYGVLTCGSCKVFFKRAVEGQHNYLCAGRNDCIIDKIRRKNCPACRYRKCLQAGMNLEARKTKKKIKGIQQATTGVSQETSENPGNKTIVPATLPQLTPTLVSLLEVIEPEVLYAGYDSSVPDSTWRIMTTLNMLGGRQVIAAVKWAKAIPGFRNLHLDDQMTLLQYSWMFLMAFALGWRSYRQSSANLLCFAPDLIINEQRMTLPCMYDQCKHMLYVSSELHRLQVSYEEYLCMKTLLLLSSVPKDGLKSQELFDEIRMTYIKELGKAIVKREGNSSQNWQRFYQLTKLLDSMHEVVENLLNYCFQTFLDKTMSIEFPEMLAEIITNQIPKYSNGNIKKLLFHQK
smiles,measurement,setting,value
CCCCCCCCCCCCCCCC[N+](C)(C)C,outcome,[1],inactive
same,Potency,[2],inactive
same,outcome,[3],inactive
same,outcome,[4],inactive
same,Potency,[5],inactive
same,Potency,[6],inactive
S=C(SSC(=S)N1CCCCC1)N1CCCCC1,outcome,[1],inactive
same,Potency,[2],inactive
same,outcome,[3],inactive
same,outcome,[4],inactive
same,Potency,[5],inactive
same,Potency,[6],inactive
same,Potency,[7],inactive
O=c1[nH]c2ccccc2n1C1CCN(CCCC(c2ccc(F)cc2)c2ccc(F)cc2)CC1,outcome,[1],inactive
same,Potency,[2],inactive
same,outcome,[3],inactive
same,outcome,[4],inactive
same,Potency,[5],inactive
same,outcome,[8],inactive
same,Potency,[6],inactive
CCCN(CC)CC1COC2(CCC(C(C)(C)C)CC2)O1 (centres undefined),outcome,[1],inactive
same,Potency,[2],inactive
same,outcome,[3],inactive
same,outcome,[4],inactive
same,Potency,[5],inactive
same,outcome,[8],inactive
same,Potency,[6],inactive
same,Potency,[9],inactive
same,Potency,[7],inactive
CC(C)CC(C)Nc1ccc(Nc2ccccc2)cc1 (centres undefined),outcome,[1],inactive
same,Potency,[2],inactive
same,outcome,[3],inactive
same,outcome,[4],inactive
same,Potency,[5],inactive
same,outcome,[8],inactive
same,Potency,[6],inactive
CCCCCCCCc1ccc(O)cc1,outcome,[1],inactive
same,Potency,[2],inactive
same,outcome,[3],inactive
same,outcome,[4],inactive
same,Potency,[5],inactive
same,outcome,[8],inactive
same,Potency,[6],inactive
same,Potency,[9],inactive
CCOCCOC(C)=O,outcome,[1],inactive
same,Potency,[2],inactive
same,outcome,[3],inactive
same,outcome,[4],inactive
same,Potency,[5],inactive
same,outcome,[8],inactive
same,Potency,[6],inactive
same,Potency,[9],inactive
CC(=O)[O-].[Tl+],outcome,[1],inactive
same,Potency,[2],inactive
same,outcome,[3],inactive
same,outcome,[4],inactive
same,Potency,[5],inactive
same,Potency,[6],inactive
Clc1ccc(CSC(Cn2ccnc2)c2ccc(Cl)cc2Cl)cc1 (centres undefined),"fluorescence, % of fluorescein",[1],-0.0144% [at 18.6 µM]
same,"fluorescence, % of fluorescent control",[2],0.0923% [at 18.6 µM]
same,activity change,[3],-0.0182% [at 18.6 µM]
same,"fluorescence, % of fluorescent control",[4],0.289% [at 18.6 µM]
same,"fluorescence, % of fluorescent control",[5],0.0769% [at 18.6 µM]
same,"fluorescence, % of fluorescein control",[8],-0.107% [at 18.6 µM]
same,"fluorescence, % of fluorescent control",[6],0.0355% [at 18.6 µM]
N#CSCSC#N,outcome,[1],inactive
same,Potency,[2],inactive
same,outcome,[3],inactive
same,outcome,[4],inactive
same,Potency,[5],inactive
same,outcome,[8],inactive
same,Potency,[6],inactive
CC(C)OC(=S)S,outcome,[1],inactive
same,Potency,[2],inactive
same,outcome,[3],inactive
same,outcome,[4],inactive
same,Potency,[5],inactive
same,outcome,[8],inactive
same,Potency,[6],inactive
ClC(Cl)=C(c1ccc(Cl)cc1)c1ccc(Cl)cc1,outcome,[1],inactive
same,Potency,[2],inactive
same,outcome,[3],inactive
same,outcome,[4],inactive
same,Potency,[5],inactive
same,outcome,[8],inactive
same,Potency,[6],inactive
same,Potency,[9],inactive
same,Potency,[7],inactive
CC[C@H](C)[C@H]1O[C@]2(C=C[C@@H]1C)C[C@@H]1C[C@@H](C/C=C(\C)[C@@H](O[C@H]3C[C@H](OC)[C@@H](O[C@H]4C[C@H](OC)[C@@H](O)[C@H](C)O4)[C@H](C)O3)[C@@H](C)/C=C/C=C3\CO[C@@H]4[C@H](O)C(C)=C[C@@H](C(=O)O1)[C@]34O)O2,outcome,[1],inactive
same,Potency,[2],inactive
same,outcome,[3],inactive
same,outcome,[4],inactive
same,Potency,[5],inactive
same,outcome,[8],inactive
same,Potency,[6],inactive
same,Potency,[9],inactive
same,Potency,[7],23.9 µM (active)
COc1ccc(/C(=C/C(=O)N2CCOCC2)c2ccc(Cl)cc2)cc1OC,outcome,[1],inactive
same,Potency,[2],inactive
same,outcome,[3],inactive
same,outcome,[4],inactive
same,Potency,[5],inactive
same,outcome,[8],inactive
same,Potency,[6],inactive
same,Potency,[9],inactive
same,Potency,[7],inactive
CCCSP(=O)(OCC)SCCC,outcome,[1],inactive
same,Potency,[2],inactive
same,outcome,[3],inactive
same,outcome,[4],inactive
same,Potency,[5],inactive
same,outcome,[8],inactive
same,Potency,[6],inactive
same,Potency,[9],inactive
CC(=O)O[C@H]1CC[C@@]2(C)C(=CC[C@@H]3[C@@H]2CC[C@]2(C)C(=O)CC[C@@H]32)C1,outcome,[1],inactive
same,Potency,[2],inactive
same,outcome,[3],inactive
same,outcome,[4],inactive
same,Potency,[5],inactive
same,outcome,[8],inactive
same,Potency,[6],inactive
same,Potency,[9],inactive
same,Potency,[7],inactive
CC(C)(C)c1ccc(CSc2cnn(C(C)(C)C)c(=O)c2Cl)cc1,outcome,[1],inactive
same,Potency,[2],inactive
same,outcome,[3],inactive
same,outcome,[4],inactive
same,Potency,[5],inactive
same,outcome,[8],inactive
same,Potency,[6],inactive
same,Potency,[9],inactive
CCCCCCCCCCCCCCCCCCn1cc[n+](C)c1,outcome,[1],inactive
same,Potency,[2],inactive
same,outcome,[3],inactive
same,outcome,[4],inactive
same,Potency,[5],inactive
same,outcome,[8],inactive
same,Potency,[6],inactive
same,Potency,[9],inactive
CC(C)(C)c1cc([N+](=O)[O-])cc(C(C)(C)C)c1O,outcome,[1],inactive
same,Potency,[2],inactive
same,outcome,[3],inactive
same,outcome,[4],inactive
same,Potency,[5],inactive
same,outcome,[8],inactive
same,Potency,[6],inactive
c1ccc2cc3c(cc2c1)-c1cccc2cccc-3c12,outcome,[1],inactive
same,outcome,[3],inactive
same,outcome,[4],inactive
same,Potency,[5],1.41 µM [fluorescent] (active)
c1ccc(Nc2ccc3ccccc3c2)cc1,outcome,[1],inactive
same,Potency,[2],inactive
same,outcome,[3],inactive
same,outcome,[4],inactive
same,Potency,[5],inactive
same,outcome,[8],inactive
same,Potency,[6],inactive
same,Potency,[9],inactive
same,Potency,[7],inactive
Clc1ccc(CO/N=C(\Cn2ccnc2)c2ccc(Cl)cc2Cl)c(Cl)c1,outcome,[1],inactive
same,Potency,[2],inactive
same,outcome,[3],inactive
same,outcome,[4],inactive
same,Potency,[5],inactive
same,Potency,[6],inactive
CC(=O)[O-].CC(=O)[O-].O.O.[Cd+2],outcome,[1],inactive
same,Potency,[2],inactive
same,outcome,[3],inactive
same,outcome,[4],inactive
same,Potency,[5],inactive
same,outcome,[8],inactive
same,Potency,[6],inactive
O=C(O)c1cc[c]([Hg][Cl])cc1,outcome,[1],inactive
same,Potency,[2],inactive
same,outcome,[3],inactive
same,outcome,[4],inactive
same,Potency,[5],inactive
same,outcome,[8],inactive
same,Potency,[6],inactive
same,Potency,[7],inactive
CCCCCCCCCBr,outcome,[1],inactive
same,Potency,[2],inactive
same,outcome,[3],inactive
same,outcome,[4],inactive
same,Potency,[5],inactive
same,outcome,[8],inactive
same,Potency,[6],inactive
same,Potency,[9],inactive
Clc1ccc(COC(Cn2ccnc2)c2ccc(Cl)cc2Cl)cc1 (centres undefined),outcome,[1],inactive
same,Potency,[2],inactive
same,outcome,[3],inactive
same,outcome,[4],inactive
same,Potency,[5],inactive
same,outcome,[8],inactive
same,Potency,[6],inactive
O=[N+]([O-])c1cc(C(F)(F)F)c(Cl)c([N+](=O)[O-])c1Cl,outcome,[1],inactive
same,Potency,[2],inactive
same,outcome,[3],inactive
same,outcome,[4],inactive
same,Potency,[5],inactive
same,outcome,[8],inactive
same,Potency,[6],inactive
C[C@]12Cc3nonc3C[C@@H]1CC[C@@H]1[C@@H]2CC[C@@]2(C)[C@H]1CC[C@]2(C)O,outcome,[1],inactive
same,Potency,[2],inactive
same,outcome,[3],inactive
same,outcome,[4],inactive
same,Potency,[5],inactive
same,outcome,[8],inactive
same,Potency,[6],inactive
same,Potency,[7],7.56 µM (active)
N#CNC#N,outcome,[1],inactive
same,Potency,[2],inactive
same,outcome,[3],inactive
same,outcome,[4],inactive
same,Potency,[5],inactive
same,outcome,[8],inactive
same,Potency,[6],inactive
same,Potency,[9],inactive
same,Potency,[7],inactive
Clc1ccc(C(c2ccccc2Cl)C(Cl)(Cl)Cl)cc1 (centres undefined),outcome,[1],inactive
same,Potency,[2],inactive
same,outcome,[3],inactive
same,outcome,[4],inactive
same,Potency,[5],inactive
same,Potency,[6],inactive
same,Potency,[7],22 µM (active) and 20.3 µM (active)
CCC(C)(C)C(=O)OC1=C(c2ccc(Cl)cc2Cl)C(=O)OC12CCCCC2,outcome,[1],inactive
same,Potency,[2],inactive
same,outcome,[3],inactive
same,outcome,[4],inactive
same,Potency,[5],inactive
same,outcome,[8],inactive
same,Potency,[6],inactive
same,Potency,[9],inactive
Nc1ccccc1C(=O)Oc1ccc2ccccc2c1,outcome,[1],inactive
same,Potency,[2],inactive
same,outcome,[3],inactive
same,outcome,[4],inactive
same,Potency,[5],inactive
same,outcome,[8],inactive
same,Potency,[6],inactive
same,Potency,[9],inactive
same,Potency,[7],inactive
Clc1ccc(C(Cl)(Cl)Cl)c(Cl)c1,outcome,[1],inactive
same,Potency,[2],inactive
same,outcome,[3],inactive
same,outcome,[4],inactive
same,Potency,[5],inactive
same,outcome,[8],inactive
same,Potency,[6],inactive
C[C@H]1O[C@@H](O[C@H]2[C@@H](O)C[C@H](O[C@H]3[C@@H](O)C[C@H](O[C@H]4CC[C@@]5(C)[C@H](CC[C@@H]6[C@@H]5CC[C@]5(C)[C@@H](C7=CC(=O)OC7)CC[C@]65O)C4)O[C@@H]3C)O[C@@H]2C)C[C@H](O)[C@@H]1O,outcome,[1],inactive
same,Potency,[2],inactive
same,outcome,[3],inactive
same,outcome,[4],inactive
same,Potency,[5],inactive
same,outcome,[8],inactive
same,Potency,[6],inactive
same,Potency,[9],inactive
same,Potency,[7],0.425 µM (active)
